Bioassay records deposited in PubChem by National Center for Advancing Translational Sciences (NCATS).
GLP1R cytotox: qHTS of GLP-1 Receptor Inverse Agonists: Cytotox Screen | HEK293 cAMP-luciferase reporter cells, luminescence, 24 h | 410,000 compounds, 0.13% hits | Potency, µM (titrated, usually from 38.3 µM), for the others: at the top dose activity change, negative = inhibition, actives largely listed as inhibitors;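 note: loss of luciferase light is scored as toxicity; % is set by controls: 0 for no effect and ±100 for the full control effect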
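Quantitative HTS format, 1536 wells, 200 cells/uL seeded. Compounds: 23 nL, 24 h, 37 °C. Detection: luciferase reagent, luminescence at 12 min RT; decreased signal taken as cytotoxic.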
BRCA1 expr act: qHTS Assay to Identify Small Molecule Activators of BRCA1 Expression | 380,000 compounds, 1.1% hits | Potency, µM (top dose mostly 46.1 µM), for the others: at the highest dose activation, hits mostly activators | MCF7-BRCA1-FFLuc reporter, luminescence, 48 h; response scale: scaled: vehicle 0%, 10 µM genistein 100% | AID 624202, 2012; note: nearly all actives have a fitted effect of over 80% in size
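Luminescence from a BRCA1-driven firefly luciferase in MCF7 cells was read after 48 h compound exposure at 37 C. Data normalized against DMSO and a 10microM genistein activation control, then curve-fitted across the titration.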
GLP1R inv ag: qHTS of GLP-1 Receptor Inverse Agonists (Inhibition Mode). Potency, µM (titrated, usually from 38.3 µM), for the others: at the top dose activity change, negative = inhibition, actives largely listed as inhibitors. 410,000 compounds, 1.6% hits. HEK293 GLP-1R CRE-luciferase, luminescence, 24 h; GLP-1R form is constitutively active; note: % is set by controls: 0 for no effect and ±100 for the full control effect; nearly all actives have a fitted effect of over 55% in size
Target sequence (P43220 whole entry, looked up): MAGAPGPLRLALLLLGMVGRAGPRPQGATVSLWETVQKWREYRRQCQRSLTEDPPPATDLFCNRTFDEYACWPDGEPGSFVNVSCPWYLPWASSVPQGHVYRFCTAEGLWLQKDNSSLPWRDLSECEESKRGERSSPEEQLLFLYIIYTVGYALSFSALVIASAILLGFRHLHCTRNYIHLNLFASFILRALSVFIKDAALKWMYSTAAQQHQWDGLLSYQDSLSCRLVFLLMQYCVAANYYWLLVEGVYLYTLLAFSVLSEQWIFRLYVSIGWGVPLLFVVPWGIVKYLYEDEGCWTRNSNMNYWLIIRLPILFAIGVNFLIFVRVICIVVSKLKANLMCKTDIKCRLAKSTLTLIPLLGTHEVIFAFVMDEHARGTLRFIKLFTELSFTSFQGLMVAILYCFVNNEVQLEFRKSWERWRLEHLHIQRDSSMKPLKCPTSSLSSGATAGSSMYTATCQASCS
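Seeding at 200 cells/uL, 12 h culture, 24 hr compound treatment, then luciferase reagent and a luminescence read; cells are HEK293 stably expressing a constitutively active GLP-1R plus cAMP-responsive luciferase.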
Mito fusion act: qHTS Assay for Small Molecule Inhibitors of Mitochondrial Division or Activators of Mitochondrial Fusion. S. cerevisiae fusion-defective mutant growth rescue, CellTiterGlo 48 h. Potency, µM (highest dose often 46.1 µM), for inactives: top-dose growth rescue (activation), usual class: activators. 320,000 compounds, 0.23% hits. AID 485298, 2010; note: % of control where 0% means no effect; nearly all actives have a fitted effect of over 45% in size
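Read-out: ATP-based luminescence (CellTiterGlo, 10 min ambient) reporting growth of fusion-defective ts yeast after 48 hours at 37C on glycerol/ethanol YPEG medium in the presence of compound.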
GLP-1R agonist: qHTS of GLP-1 Receptor Agonists; HEK293 GLP-1R CRE-luciferase, luminescence, 4-6 h; cells express a hypersensitive GLP-1R form; Potency, µM (top dose mostly 45.6 µM), inactives show at the top dose activation, actives largely listed as activators; 380,000 compounds, 0.007% hits; AID 624172, 2012; note: % of control where 0% means no effect
An asterisk follows results filed as active; u = inconclusive; x = no result shown; [ ] = another dose, or the depositor's remark. In the library only some 2.8% were active in any assay of this set; here they are far more common. Calls come from the whole dose curve; as a rule, active = well fitted curve in the direction sought with a large enough effect; inconclusive = small, poorly fitted or top-dose-only effect, or another doubt; inactive = no such curve, though single readings can be large; an effect the other way counts as inactive or inconclusive. Potency is the fitted concentration of half-maximal effect.

SMILES	GLP1R cytotox	BRCA1 expr act	GLP1R inv ag	Mito fusion act	GLP-1R agonist
CC(/C=N/NC(=O)Cc1cccn1C)=C\c1ccccc1	-9%	11µM*	7%	0%	5%
CCc1ccc(-c2csc(NC(=O)Oc3ccccc3)n2)cc1	6%	7.9µM*	39%	6%	4%
CC(=O)NCCc1cc2cc(C)c(C)cc2[nH]c1=O	-2%	-21%	0%	1%	-8%
CSc1ccc(-c2nnn(Cc3ccccn3)n2)cc1	8%	8.9µM*	5%	0%	19%
CCC(CC)C(=O)N(C)c1c(C)nc2c(OCc3cc(Cl)cc(Cl)c3)cccn12	-1%	-33%	11µM*	x	10%
Cc1cc(C(=O)NNc2ccc(F)cc2F)no1	u	0%	2.8µM*	-1%	0%
CCOCCCNC(=O)c1cc(Sc2cccc(Cl)c2)nc2ccccc12	-4%	-13%	u	x	8%
Nc1c(-c2ccccc2)cnn1-c1cccc(C(F)(F)F)c1	-11%	5µM*	u	11%	3%
CCCn1c(=N)n(CC(=O)c2cccs2)c2ccccc21	u	-24%	-10%	2%	-4%
Cc1occc1-c1nnc(SCC(=O)N(C)c2ccccc2)o1	-8%	11%	6%	2%	-7%
O=C(C[N+]1(CCO)CCOCC1)c1cccs1	x	7%	x	x	x
COc1c(Cl)cc(C(=O)Nc2ccccc2-c2ccccc2)cc1Cl	8%	-32%	10µM*	0%	-12%
CC(C)[C@H](NS(=O)(=O)c1ccccc1)C(=O)OCC(=O)Nc1ccccc1Sc1ccccc1	12%	-20%	u	22µM*	4%
O=[N+]([O-])c1ccccc1NCCNS(=O)(=O)c1ccc(Cl)cc1	-20%	-21%	-24%	5%	1%
CN(C(=O)c1cc(COc2c(F)cccc2F)on1)C1CCOC1 (centres undefined)	0%	74%	7%	3%	-1%
Cc1cccc(C(=O)N(CCc2ccccc2)Cc2ccccc2)c1[N+](=O)[O-]	-19%	11%	3.2µM*	3%	-4%
CC(C)(C)c1cc(C(=O)Nc2ccc(F)cc2)n(Cc2ccc(F)cc2)n1	u	-66%	2.8µM*	7%	-5%
COc1cc2c(cc1NC(=O)Nc1ccccc1)oc1ccccc12	-20%	-66%	u	11%	-11%
Cc1cc(F)ccc1S(=O)(=O)Nc1ccccc1C(=O)Nc1ccccc1-c1nc2ccccc2[nH]1	u	-89%	6.3µM*	15%	-20%
O=C(CCS(=O)(=O)c1ccccc1)N1CCN(c2ccccc2)CC1	5%	3.2µM*	-13%	-3%	-4%
COCCCNCCCCOc1ccc(Br)cc1C	-4%	-67%	2.8µM*	1%	0%
Fc1ccc(Nc2ccc(-c3ccc(F)cc3)nn2)cc1	-11%	5.6µM*	9%	18%	20%
Cc1ccc(-c2nn3c(C)nnc3c3ccccc23)cc1S(=O)(=O)NCC(C)O (centres undefined)	3%	x	25%	-6%	x
CC(C)CCn1c(=S)[nH]c2ncccc2c1=O	-5%	2%	5%	-4%	-13%
O=C(O)Cc1sc(NCCc2ccccc2)nc1-c1ccc(F)cc1	-4%	37%	1%	-5%	6%
SMILES	GLP1R cytotox	BRCA1 expr act	GLP1R inv ag	Mito fusion act	GLP-1R agonist
Cc1ccc(OCCSc2ncnc3sc(C)c(C)c23)cc1C	-12%	-6%	2%	-1%	-15%
O=C(Cn1nc(-c2ccc(Cl)cc2)ccc1=O)NCC1CCCO1 (centres undefined)	5%	0%	8%	-2%	-4%
CCCCOc1ccc(/C=c2\sc3ncnn3c2=O)cc1	4%	0%	-1%	0%	-10%
CCOc1ccc(N2C(=O)CC(Sc3nc(-c4cccs4)cc(C(F)(F)F)c3C#N)C2=O)cc1 (centres undefined)	2%	-18%	0%	-6%	20%
O=C(NCc1ccccc1)c1cccc(COc2cccc(Cl)c2)c1	-12%	48%	7.9µM*	9%	-2%
COc1ccc(Nc2nnc(SCC(=O)N(CC(C)C)C3CCS(=O)(=O)C3)s2)cc1 (centres undefined)	-25%	7.1µM*	-39%	x	-2%
